Sampled rows, rich in hits. Any-hit rate of the full collection: about 4.6%.
TRHR PAM: qHTS for Small Molecule Agonists and Allosteric Enhancers of Human TRH Receptor: Primary Screen for Enhancers. Thyrotropin-releasing hormone receptor (Homo sapiens), P34981. TRHR cells, fluo-8 calcium fluorescence, EC20 TRH enhancement. enhancement, % at 2 µM. actives 0.66% (n = 360,000). AID 493056, 2011; in the data active = enhancement above about 30%; also: 0% is about no effect
Target sequence (P34981 whole entry, looked up): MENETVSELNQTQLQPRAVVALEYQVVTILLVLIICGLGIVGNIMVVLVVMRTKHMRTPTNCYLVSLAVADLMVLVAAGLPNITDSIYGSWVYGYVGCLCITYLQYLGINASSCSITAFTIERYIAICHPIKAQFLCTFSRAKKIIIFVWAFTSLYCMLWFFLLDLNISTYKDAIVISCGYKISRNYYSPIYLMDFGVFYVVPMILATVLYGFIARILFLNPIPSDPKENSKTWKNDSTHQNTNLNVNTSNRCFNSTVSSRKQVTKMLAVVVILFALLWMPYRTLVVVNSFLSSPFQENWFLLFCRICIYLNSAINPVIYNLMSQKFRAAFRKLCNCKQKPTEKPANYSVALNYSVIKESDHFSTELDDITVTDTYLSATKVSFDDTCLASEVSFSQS
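Enhancer read-out: after compound pinning and an initial kinetic agonist-mode read, an EC20 of TRH (10 nM final) was injected and fluo-8 calcium signal (Ex 480/Em 530) followed at 1 s/cycle for 100 cycles in TRHR-expressing cells.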
TRHR ag: qHTS for Small Molecule Agonists and Allosteric Enhancers of Human TRH Receptor: Primary Screen for Agonists; AID 493084, 2011; Thyrotropin-releasing hormone receptor (Homo sapiens), P34981; TRHR cells, calcium flux fluo-8, FDSS agonist mode; actives 0.18% (n = 360,000); activation, % at 2 µM; also: 0% is about no effect
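TRHR-expressing cells, plated overnight in medium with 10% serum, were loaded with fluo-8 calcium dye at room temperature. After a 10 s baseline, library compound was pin-added and calcium release was recorded kinetically (ex 480/em 530) as agonist response.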
D1 agonist: Allosteric Agonists of the Human D1 Dopamine Receptor: qHTS; HEK293 T-REx D1 cells, calcium flux, agonist mode; actives 1% (n = 360,000); activation, % at 2 µM; D(1A) dopamine receptor (Homo sapiens), P21728; AID 504660, 2011; also: 0% is about no effect
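Agonism was scored from calcium flux recorded over 180 s (1 read/s) after pintool compound addition, following a 10-cycle baseline. Cells were inducible force-coupled HEK293 TREx D1, plated overnight at 30 C and loaded with no-wash calcium dye.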
D1 PAM: Potentiators of Human D1 Dopamine Receptor: qHTS. HEK293 TREx D1 cells, calcium flux, dopamine EC20 potentiation. actives 0.036% (n = 360,000). AID 504651, 2011. D(1A) dopamine receptor (Homo sapiens), P21728. potentiation, % at 10 µM; in the data active = potentiation above about 30%; also: 0% is about no effect
D1 antag: Antagonist of Human D 1 Dopamine Receptor: qHTS; D(1A) dopamine receptor (Homo sapiens), P21728; HEK293 TREx D1 cells, calcium flux, dopamine EC80; stronger effect = lower value; activity change, negative = inhibition, % at 10 µM; actives 3.2% (n = 360,000); AID 504652, 2011; in the data active = activity change below about -30%; also: % is scaled to controls: 0 for no effect and ±100 for the full control effect
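Allosteric or orthosteric antagonism assessed as attenuation of the calcium response to EC80 dopamine, added 180 s after compound, in induced HEK293 Trex D1 cells loaded with no-wash calcium dye.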
Active calls of the source: *; nt = no result given; ! = not active in a repeat. Rule as the data show it, unless noted: active = activation above about 30%; inactive = the rest.

SMILES	TRHR PAM	TRHR ag	D1 agonist	D1 PAM	D1 antag
C(=N\N1CCN(Cc2cccc3ccccc23)CC1)/c1cccs1	-3	-2	3	-8	-11
Cc1cccc(NC(=O)c2ccc3[nH]c(=O)c(=O)[nH]c3c2)n1	10	0	3	-4	-9
COc1ccc(-c2cc3ccccc3nc2N)cc1OC	2	0	12	-5	-38*
CCOC(=O)CC1COc2ccccc2N1C(=O)c1ccc(F)cc1 (stereo not given)	-2	0	0	0	4
COCCCn1c(N)c(-c2nc3ccccc3n2C)c2nc3ccccc3nc21	3	22	77*	-2	-4
Cc1nn(C)c(NC(=O)c2ccccc2Cl)c1Cl	-5	0	1	-6	-38*
CS(=O)(=O)Nc1ccc(C(=O)NCc2ccccn2)cc1	1	0	6	-9	15
COc1ccc(CN2CCN(C(=O)CCC(=O)Nc3nnc(CC(C)C)s3)CC2)cc1F	9	0	36*	-3	-20
O=C(CN1C(=O)COc2ccc(Cl)cc21)Nc1ccc(F)cc1	3	1	25	-6	-34*
CCC(CC)NC(=O)CSc1ccc(S(=O)(=O)N2CCCCC2)cn1	-3	-1	0	2	0
COc1ccc(C)cc1NC(=O)C(=O)NCC(c1cccnc1)N1CCc2ccccc21 (stereo not given)	-4	0	1	-2	6
CCc1cccc(NC(=O)Nc2cccs2)c1	3	2	10	-9	-19
CCOc1cc(CNCCO)cc(Br)c1OCc1ccccc1Cl	3	3	68*	-3	24
COc1ccccc1NC(=O)CN1CCC(n2nnc3cc(F)ccc32)CC1	-3	-1	1	-9	-46*
CCCCN1CCc2c([nH]c3ccccc23)C1=O	1	0	1	0	-5
Cc1cccc(-c2nnnn2-c2cccc(C)c2)c1	0	-1	8	-2	0
Nc1c(C(=O)Nc2ccc(F)cc2)sc2nc(-c3cccs3)cc(C(F)(F)F)c12	20	100*	265*	-2	-44*
CCn1c(SCC(=O)N(C)CC(=O)Nc2cccc(OC)c2)nnc1-c1ccco1	27	0	4	0	2
Cc1cccc(-n2nc3c(c2NC(=O)c2ccco2)CS(=O)(=O)C3)c1C	13	2	5	-15	-41*
CCC1CCCCN1S(=O)(=O)c1ccc([N+](=O)[O-])cc1 (stereo not given)	-5	1	2	2	-15
O=C(O)CN1C(=O)/C(=C\c2cccc(OCc3ccccc3)c2)SC1=S	-1	0	2	-11	-2
Cc1ccc(S(=O)(=O)c2nc(NCCN(C)C)sc2Cl)cc1	-2	0	6	-8	-37*
COCCn1c(N)c(N(Cc2ccccc2)C(=O)c2ccc(C#N)cc2)c(=O)[nH]c1=O	-1	-1	2	-13	7
O=C1CC(Nc2ccccc2)C(=O)N1CCc1ccccc1 (stereo not given)	4	0	3	-4	-19
CCN(CCNc1ccc(Cl)cc1[N+](=O)[O-])C(=O)c1cc([N+](=O)[O-])c(N(C)C)cc1OC	-9	-1	3	-7	-80*
SMILES	TRHR PAM	TRHR ag	D1 agonist	D1 PAM	D1 antag
CN1CCN(NC(=O)Nc2cccc(Cl)c2Cl)CC1	2	3	1	-4	-2
Cc1cc(C)c2c(N)c3cccc(C)c3nc2n1	7	7	54*	2	5
Cc1ccc(OCc2nc(C#N)c(NCCCn3ccnc3)o2)cc1	-3	0	-1	-6	-10
O=S(=O)(NN=C1CCCCCC1)c1ccccc1	10	0	4	-4	-4
COc1ccc(OC)c(C(=O)COC(=O)CN2C(=O)NC3(CCCCC3C)C2=O)c1 (stereo not given)	33*	0	1	-4	3
CCCn1c(=O)c(C(=O)NNC(=O)Cc2ccccc2)c(O)c2ccccc21	33*	0	6	-6	-5
COc1cc(CN2CCc3ccc(NC(=O)CCc4ccccc4OC)cc3C2)ccc1O	1	0	10	-8	-10
Cc1cc(C)cc(N=Cc2[nH]c3ccc(Br)c(Cl)c3c2O)c1	1	36*	55*	-4	-4
CC1=C(c2ccc(C)cc2)S(=O)(=O)N(CC(=O)O)C1=O	-1	1	6	4	-1
CCOC(=O)c1c(C)oc2nc(C)nc(NCCc3ccc(OC)c(OC)c3)c12	22	0	2	0	0
CCOC(=O)C1CCN(C(=O)Cn2nc(CC)n3c(cc4occc43)c2=O)CC1	-7	0	5	2	-33*
O=C(CN1C(=O)C(=O)c2ccccc21)c1ccccc1	3	-1	-1	0	1
Cc1ccc(NC(=S)N2CCCC(c3nc4ccc(C)cc4[nH]3)C2)c(C)c1 (stereo not given)	-3	-1	-2	-4	-31*
COc1ccc(OC)c(NC(=O)N2CCC(N3CCN(Cc4ccc(F)cc4)C(=O)C3=O)CC2)c1	-3	1	-2	-1	-2
O=C(CCCc1nc(-c2ccc(Cl)cc2)no1)N1CCOCC1	-2	1	2	-6	-41*
Cc1cc(OCC(O)CNC(C)c2ccccc2)ccc1C(C)C (stereo not given)	10	3	30*	0	48
COc1ccc(OC)c(-n2c(C)ccc2-c2ccc(S(C)(=O)=O)cc2)c1	17	-1	1	-2	-69*
O=C(Nc1cc(Cl)ccc1-n1cncn1)c1cncc(Br)c1	11	0	-2	-10	-45*
O=S(=O)(NCc1ccccc1)c1ccc(-c2cnc(C3CC3)o2)cc1	2	0	9	-5	-38*!
